MEX-5 binding = C. elegans MEX-5 TCR-2 RNA binding activity; AID 1832; Q9XUB2; 300,000 compounds, 0.38% hits; MEX-5/FITC-TCR2 RNA binding, fluorescence polarization; active compounds read low; activity score (negative = inhibition of binding), % at 10 µM;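 active = inhibition past about -25% in most replicates, and total fluorescence under double the plate's negative control median, limit read from the data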;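 also: 0% = DMSO and -100% = 5 µM competing unlabeled TCR2 RNA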
E coli Lon inh = inhibitors of E. coli Lon protease | P0A9M0 | purified E. coli Lon protease, fluorescence polarization | inhibition, % at 7.94 µM | 360,000 compounds, 0.42% hits | AID 602123; in the data active = inhibition above about 13%, passing the limit was not always enough;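 also: 0% = enzyme with probe and DMSO and 100% = no enzyme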
EBV gp42 block = inhibitors of Epstein-Barr virus glycoprotein 42; Q1HVG2; Fluorescence polarization binding assay, mP read-out; inhibition, % (tested at 21.74 µM); 220,000 compounds, 0.42% hits; in the data active = inhibition above about 50%
MCL1 BIM primary = MCL1-BIM-BH3 interaction inhibition (human) | 320,000 compounds, 0.68% hits | inhibition, % at 10.9 µM | GST-MCL1 / FITC-Bim-BH3 fluorescence polarization | Q07820 | AID 2057;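 active = inhibition above the mean inhibition of all tested compounds plus 3 SD, set per campaign, cut at about 40% in these data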;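 also: 0% = DMSO wells and 100% = unlabeled Bim-BH3 peptide control; higher means more loss of mP so more displacement of Bim peptide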
Target sequence (Q07820 whole entry, looked up): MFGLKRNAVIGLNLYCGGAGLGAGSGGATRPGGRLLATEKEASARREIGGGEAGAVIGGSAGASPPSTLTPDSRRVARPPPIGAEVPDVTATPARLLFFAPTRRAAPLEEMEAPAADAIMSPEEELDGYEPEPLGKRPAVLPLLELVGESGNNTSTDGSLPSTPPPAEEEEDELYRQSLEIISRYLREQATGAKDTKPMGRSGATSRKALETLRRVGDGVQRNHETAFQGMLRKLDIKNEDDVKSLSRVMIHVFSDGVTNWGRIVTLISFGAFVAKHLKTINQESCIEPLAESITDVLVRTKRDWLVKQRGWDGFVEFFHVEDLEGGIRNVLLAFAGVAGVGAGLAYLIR
Bcl-xL primary = blocks human Bcl-xL binding to Bim BH3 peptide | Q07817 | GST-Bcl-xL / FITC-Bim BH3 peptide fluorescence polarization | inhibition, % at 10.9 µM | 320,000 compounds, 0.7% hits;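 active = inhibition above the mean of all tested compounds plus 3 SD, cutoff set per campaign, cut at about 30% in these data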;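 also: 0% = DMSO wells and 100% = unlabeled Bim-BH3 peptide competitor; inhibitors lower millipolarization by displacing the labeled peptide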
Target sequence (Q07817 whole entry, looked up): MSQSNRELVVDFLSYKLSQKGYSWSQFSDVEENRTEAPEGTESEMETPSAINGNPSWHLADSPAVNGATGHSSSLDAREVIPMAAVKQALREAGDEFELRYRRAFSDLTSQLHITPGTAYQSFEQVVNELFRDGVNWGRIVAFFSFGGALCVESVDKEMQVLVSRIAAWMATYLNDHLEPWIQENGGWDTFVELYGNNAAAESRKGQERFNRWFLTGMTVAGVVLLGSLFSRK
GLD-1 TGE inh = GLD-1-TGE RNA interaction inhibition (C. elegans); Q17339; inhibition, % at 5.96 µM; AID 2280; purified GLD-1 + fluorescein TGE RNA, fluorescence polarization; 320,000 compounds, 0.44% hits;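 active = percent inhibition above a per-plate cutoff, the plate mean of test compounds plus 3 SD, cut at about 30% in these data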;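 also: 0% = DMSO wells with GLD-1 and probe and 100% = wells lacking GLD-1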
Bcl-xL conf = counter-screen for MCL1 inhibitors: confirmation of human Bcl-xL inhibitors; shares compounds with MCL1 BIM primary; GST-Bcl-xL / FITC-Bim BH3 peptide FP binding; inhibition, % at 10.9 µM; 1,700 compounds, 54% hits; AID 2166;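 active = inhibition above a cutoff equal to the mean inhibition of all tested compounds plus 3 SD, cut at about 30% in these data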;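 also: 0% = DMSO wells and 100% = unlabeled Bim BH3 control peptide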
MCL1 inh confirm = MCL1-BIM-BH3 interaction inhibition, confirmation; shares compounds with MCL1 BIM primary; GST-MCL1 / FITC-Bim-BH3 fluorescence polarization; inhibition, % at 10.9 µM; 1,700 compounds, 61% hits; AID 2168;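 active = inhibition above the average of all tested compounds plus 3 SD, cut at about 40% in these data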;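 also: 0% = DMSO wells and 100% = unlabeled Bim-BH3 control peptide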
Starred values were filed as active, the others as inactive. Compounds with a hit are over-represented: about 1.4% of the library has one in this group of screens.

Screening O=C(O)C1Cc2c([nH]c3ccccc23)C(c2ccc3c(c2)OCO3)N1 (centres undefined) returned MEX-5 binding -6.1, E coli Lon inh -0.7, EBV gp42 block -9.6, MCL1 BIM primary 58.9*, Bcl-xL primary 52.1*, GLD-1 TGE inh 14.4, Bcl-xL conf 11.7 and MCL1 inh confirm 9.1.
`c1ccc(N2CCN(c3nc4ccccc4n4nnnc34)CC2)cc1` gave MEX-5 binding 5.1, E coli Lon inh -5.8, EBV gp42 block 32.5, MCL1 BIM primary 58.5*, Bcl-xL primary 50.8*, GLD-1 TGE inh 12.0, Bcl-xL conf 37.5* and MCL1 inh confirm 37.8.
For CCOC(=O)C1Nc2ccc(Br)cc2C2C=CCC12 (centres undefined) the results were MEX-5 binding -4.5, E coli Lon inh -3.6, MCL1 BIM primary 44.3*, Bcl-xL primary 24.8, GLD-1 TGE inh 8.8, Bcl-xL conf 9.2 and MCL1 inh confirm 9.2.
For O=C(O)C1Nc2ccc(Br)cc2C2C=CCC12 (centres undefined) the results were MEX-5 binding -29.7*, E coli Lon inh -0.3, MCL1 BIM primary 100.5*, Bcl-xL primary 78.6*, GLD-1 TGE inh 6.8, Bcl-xL conf 66.8* and MCL1 inh confirm 107.0*.
For CN(CC(=O)Nc1sccc1C#N)C1CCCCC1 the results were MEX-5 binding -4.6, E coli Lon inh 8.6, EBV gp42 block 32.0, MCL1 BIM primary 111.7*, Bcl-xL primary 61.0*, GLD-1 TGE inh 62.1*, Bcl-xL conf 21.5 and MCL1 inh confirm 23.4.
`CCOc1ccc(N=C2NC(=O)S/C2=C\c2ccc(N(C)C)cc2)cc1` gave MEX-5 binding inconclusive, E coli Lon inh -39.4, EBV gp42 block 54.0*, MCL1 BIM primary 80.4*, Bcl-xL primary 70.4*, GLD-1 TGE inh 43.0*, Bcl-xL conf 96.4* and MCL1 inh confirm 112.6*.
C=CCc1cccc2cc(C(=O)Nc3ccc(F)cc3)c(=O)oc12 was read as MEX-5 binding 2.7, E coli Lon inh 3.8, EBV gp42 block -9.2, MCL1 BIM primary 8.0, Bcl-xL primary 3.0 and GLD-1 TGE inh -2.9.
Screening O=C(CSc1nnc(-c2ccco2)c(-c2ccco2)n1)Nc1ccccc1 returned MEX-5 binding -2.4, E coli Lon inh 157.4*, EBV gp42 block 22.8, MCL1 BIM primary 59.6*, Bcl-xL primary 24.6, GLD-1 TGE inh 6.1, Bcl-xL conf 34.4* and MCL1 inh confirm 83.2*.
Screening CCOC(=O)[C@H]1[C@H]2COc3cc(OC)ccc3[C@@H]2N2C(=O)CN(Cc3ccc(C)cc3)C(=O)[C@@]12C returned E coli Lon inh 0.1, MCL1 BIM primary 4.9, Bcl-xL primary 6.7 and GLD-1 TGE inh -4.4.
O=C(Cc1ccc(F)cc1)Nc1cc(S(=O)(=O)N2CCOCC2)ccc1N1CCCCC1 was read as E coli Lon inh 4.4.
O=C1C(Cl)=C(N2CCOCC2)C(=O)N1CCc1ccccc1 was read as MEX-5 binding -14.9, E coli Lon inh 0.9, EBV gp42 block -5.0, MCL1 BIM primary 3.8, Bcl-xL primary 1.4 and GLD-1 TGE inh 5.1.
Screening CCOC(=O)C1=C(CSc2nc3c(cc2C#N)CN(C)CC3)OC(N)=C(C#N)C1c1ccc(Cl)cc1 (centres undefined) returned MEX-5 binding 0.7, E coli Lon inh -19.6, EBV gp42 block -15.1, MCL1 BIM primary 52.5*, Bcl-xL primary 39.9*, GLD-1 TGE inh 33.5*, Bcl-xL conf 40.9* and MCL1 inh confirm 43.8*.
Cc1ccc2c(c1)c1nc3ccccc3nc1n2C was read as MEX-5 binding -9.4, E coli Lon inh 5.2, MCL1 BIM primary 76.1*, Bcl-xL primary 58.1*, GLD-1 TGE inh 18.7, Bcl-xL conf 84.5* and MCL1 inh confirm 135.7*.
Screening COC(=O)CNC(=O)C1Nc2ccccc2C2C=CCC12 (centres undefined) returned MEX-5 binding -13.1, E coli Lon inh -2.4, MCL1 BIM primary 22.4, Bcl-xL primary 23.1 and GLD-1 TGE inh 5.9.
Screening N#CC1=C(N)C(C#N)(C#N)C(c2cccnc2)C2CN(C(=O)OCc3ccccc3)CC=C12 (centres undefined) returned MEX-5 binding -6.5, E coli Lon inh -15.3, EBV gp42 block -6.2, MCL1 BIM primary 18.3, Bcl-xL primary 16.3 and GLD-1 TGE inh 10.4.
Screening CCOC(=O)N/N=C\c1ccc([N+](=O)[O-])o1 returned MEX-5 binding 1.1, E coli Lon inh -2.6, EBV gp42 block -1.6, MCL1 BIM primary 63.9*, Bcl-xL primary 7.8, GLD-1 TGE inh 0.0, Bcl-xL conf 0.6 and MCL1 inh confirm 2.2.
CS(=O)(=O)N(CC(=O)N1CCCCC1)c1cccc(F)c1 was read as MEX-5 binding -4.0, E coli Lon inh 3.6, EBV gp42 block -17.3, MCL1 BIM primary -7.9, Bcl-xL primary -2.4 and GLD-1 TGE inh -10.9.
Screening CSc1nnc(N2C(=O)C(O)=C(C(=O)c3ccco3)C2c2ccccc2F)s1 (centres undefined) returned MEX-5 binding 2.0, E coli Lon inh -1.2, MCL1 BIM primary 79.8*, Bcl-xL primary 69.5*, GLD-1 TGE inh 86.3*, Bcl-xL conf 25.0 and MCL1 inh confirm 25.3.
Screening CCOc1ccc2nc3cc(NCc4ccc(OC)cc4)ccc3c(N)c2c1 returned MEX-5 binding -33.0*, E coli Lon inh -25.4, MCL1 BIM primary active, Bcl-xL primary 184.2*, GLD-1 TGE inh -40.5, Bcl-xL conf 139.4* and MCL1 inh confirm 166.1*.
`Cc1ccc(S(=O)(=O)N(C)Cc2ccc(C(=O)NN=C3C4CC5CC(C4)CC3C5)cc2)cc1` gave MEX-5 binding 0.6, E coli Lon inh 0.2, EBV gp42 block -2.3, MCL1 BIM primary 5.1, Bcl-xL primary -0.4 and GLD-1 TGE inh 2.5.
For CSc1ccccc1NC(=O)c1noc2c1CCC2 the results were MEX-5 binding -0.2, E coli Lon inh -7.5, EBV gp42 block 13.6, MCL1 BIM primary 33.5, Bcl-xL primary 8.1 and GLD-1 TGE inh 3.9.
Screening Cc1cc2ccccc2n1CCNC(=O)C1CCCCC1 returned MEX-5 binding -2.9, E coli Lon inh 14.2, EBV gp42 block 0.1, MCL1 BIM primary 7.0, Bcl-xL primary 3.4 and GLD-1 TGE inh 14.8.
Screening CCOC(=O)CN(C(=O)CNC(=O)c1ccco1)C(C(=O)NC1CCCCC1)c1cccs1 (centres undefined) returned MEX-5 binding 0.3, E coli Lon inh -7.7, EBV gp42 block -1.2, MCL1 BIM primary 92.0*, Bcl-xL primary 51.6*, GLD-1 TGE inh 27.2, Bcl-xL conf 46.2* and MCL1 inh confirm 52.3*.
Screening Cc1cc(Br)c(NC(=O)CN2CCCC2)c(Br)c1 returned MEX-5 binding -2.3 and E coli Lon inh -9.0.
`O=[N+]([O-])c1cc2cccnc2c2ncccc12` gave MEX-5 binding -9.6, E coli Lon inh -2.9, EBV gp42 block -8.1, MCL1 BIM primary 8.4, Bcl-xL primary 5.8 and GLD-1 TGE inh -0.6.

Source: PubChem (several laboratories)
